In all, about 5,500 compounds went through this assay and about 2,000 (36%) were called active. Roughly 18% stayed inconclusive and do not appear here. No stated cut-off is given here; in the data, active means normalized growth mostly below about 0.91 (no sharp cut-off); inconclusive means no clear call, values can overlap the other calls; inactive means mostly above about 0.92. The list shows a part of the results.
Assay: chemical genetic growth profiling, strain panel (AID 1159580);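 further: tested at 20 µM; growth read once vehicle control cultures reached saturation at 30 °C; 1 = growth at the plate median or of vehicle wells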
Conditions: growth OD
[1] = S. cerevisiae deletion strains, locus YAL013W, strain DEP1, stronger effect = lower value
[2] = S. cerevisiae deletion strains, locus YBR229C, strain ROT2, stronger effect = lower value
[3] = S. cerevisiae deletion strains, locus YDL101C, strain DUN1, stronger effect = lower value
[4] = S. cerevisiae deletion strains, locus YDL134C, strain PPH21, stronger effect = lower value
[5] = S. cerevisiae deletion strains, locus YDR150W, strain NUM1, stronger effect = lower value
[6] = S. cerevisiae deletion strains, locus YEL061C, strain CIN8, stronger effect = lower value
[7] = S. cerevisiae deletion strains, locus YGR078C, strain PAC10, stronger effect = lower value
[8] = S. cerevisiae deletion strains, locus YHR030C, strain SLT2, stronger effect = lower value
[9] = S. cerevisiae deletion strains, locus YHR087W, strain rtc3, stronger effect = lower value
[10] = S. cerevisiae deletion strains, locus YJR043C, strain POL32, stronger effect = lower value
[11] = S. cerevisiae deletion strains, locus YJR075W, strain HOC1, stronger effect = lower value
[12] = S. cerevisiae deletion strains, locus YLR039C, strain RIC1, stronger effect = lower value
[13] = S. cerevisiae deletion strains, locus YLR058C, strain SHM2 (second series), stronger effect = lower value
[14] = S. cerevisiae deletion strains, locus YLR085C, strain ARP6, stronger effect = lower value
[15] = S. cerevisiae deletion strains, locus YLR262C, strain YPT6, stronger effect = lower value
[16] = S. cerevisiae deletion strains, locus YML094W, strain GIM5, stronger effect = lower value
[17] = S. cerevisiae deletion strains, locus YMR219W, strain ESC1, stronger effect = lower value
[18] = S. cerevisiae deletion strains, locus YMR263W, strain SAP30, stronger effect = lower value
[19] = S. cerevisiae deletion strains, locus YMR307W, strain GAS1, stronger effect = lower value
[20] = S. cerevisiae deletion strains, locus YNL128W, strain TEP1, stronger effect = lower value
[21] = S. cerevisiae deletion strains, locus YNL153C, strain GIM3, stronger effect = lower value
[22] = S. cerevisiae deletion strains, locus YNL298W, strain CLA4 (second series), stronger effect = lower value
[23] = S. cerevisiae deletion strains, locus YNL322C, strain KRE1, stronger effect = lower value
[24] = S. cerevisiae deletion strains, locus YNR030W, strain Alg12, stronger effect = lower value
[25] = S. cerevisiae deletion strains, locus YPL055C, strain LGE1, stronger effect = lower value
[26] = S. cerevisiae deletion strains, locus YPL241C, strain CIN2, stronger effect = lower value
[27] = S. cerevisiae deletion strains, locus YPR135W, strain CTF4, stronger effect = lower value

Measured: normalized growth

COc1ccc(C=Nc2ccc(O)cc2)cc1
inactive: [1] 0.999 | [2] 1.01 | S. cerevisiae deletion strains, locus YCL061C, strain MRC1, stronger effect = lower value 0.979 | [3] 1.03 | [4] 1.03 | [5] 0.975 | [6] 1.05 | [7] 0.996 | [8] 1.04 | [9] 0.998 | [10] 0.99 | [11] 1.04 | S. cerevisiae deletion strains, locus YKL190W, strain CNB1, stronger effect = lower value 1.02 | [12] 0.936 | [13] 1.02 | [14] 1.03 | [15] 0.931 | [16] 1.01 | [17] 0.996 | [18] 1.02 | [19] 1.15 | [20] 1.02 | [21] 1.01 | [22] 1.04 | [23] 0.994 | [24] 1.01 | [25] 1.04 | [26] 0.987 | [27] 0.995

COc1ccc(N=Cc2ccccc2O)cc1
inactive: [1] 0.993 | [2] 0.99 | [3] 0.991 | [4] 1.01 | [5] 0.952 | [6] 0.991 | [7] 0.995 | [8] 0.879 | [9] 0.969 | [10] 0.956 | [11] 0.967 | [12] 0.841 | [13] 0.988 | [14] 0.999 | [16] 0.978 | [17] 0.976 | [18] 0.963 | [20] 0.986 | [21] 1.01 | [22] 0.975 | [23] 0.985 | [24] 0.973 | S. cerevisiae deletion strains, locus YOL006C, strain TOP1, stronger effect = lower value 0.819 | [25] 0.912 | [26] 0.977 | [27] 0.86 | S. cerevisiae strains, strain wild type, stronger effect = lower value 0.977
active: [15] 0.813

CCCN(CCC)CCc1c[nH]c2ccc(C(N)=O)cc12
inactive: S. cerevisiae deletion strains, locus YAL040C, strain CLN3, stronger effect = lower value 1.07 | S. cerevisiae deletion strains, locus YCL061C, strain MRC1 (second series), stronger effect = lower value 0.996 | S. cerevisiae deletion strains, locus YDR363W, strain ESC2, stronger effect = lower value 0.981 | S. cerevisiae deletion strains, locus YER002W, strain NOP16, stronger effect = lower value 0.991 | [18] 0.988 | [19] 1 | S. cerevisiae deletion strains, locus YNL175C, strain NOP13, stronger effect = lower value 1.05 | S. cerevisiae deletion strains, locus YNL197C, strain WHI3, stronger effect = lower value 1.02 | S. cerevisiae deletion strains, locus YNL224C, strain SQS1, stronger effect = lower value 0.994 | [23] 0.95 | S. cerevisiae deletion strains, locus YOR083W, strain WHI5 (second series), stronger effect = lower value 1.01 | [26] 0.988

Reference: PubChem BioAssay AID1159580 (chemical genetic matrix, 2015)
